PubChem BioAssay AID1626 (SRMLSC, 2009)
Out of some 220,000 compounds screened, about 2,000 (0.91%) were called active. About 2% were inconclusive and are not listed. Not all results are given here. Potency and affinity values are given separately. Unmarked numbers belong to inactive results. No stated cut-off is given here; in the data, inconclusive means inhibition above about 80% without an active follow-up result; inactive means below that; test concentration not stated here.

Experiment: M. tuberculosis H37Rv growth inhibitors, H37Rv strain (AID 1626);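 further: bacteria incubated seven days before Alamar blue readout; 0% = bacteria only wells and 100% = bacteria with antibiotic wells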
Conditions: stronger effect = higher value, concentration not given here

| Compound | inhibition [%] |
| --- | --- |
| CCCN1CCN(CCCNC(=O)C2CCN(c3nnc(-n4cccc4)s3)CC2)CC1 | -6.41 |
| O=C(CSc1nc(-c2ccccc2Cl)ns1)NCc1ccco1 | 24.3 |
| NC(=O)CSc1nc(-c2ccccc2Cl)ns1 | -12.5 |
| COc1ccc(-n2c(C)cc(SC)c(C(C)=O)c2=S)cc1 | 1.47 |
| CC(Sc1nnnn1-c1ccccc1)C(=O)Nc1ccc(Cl)cn1 (centres undefined) | -7.65 |
| CC(Sc1nncn1C)C(=O)Nc1ccc(Cl)cn1 (centres undefined) | 4.99 |
| Cc1nn(-c2ccccc2)c2c1C(c1ccc(Cl)cc1)N(c1ccccc1)C(=O)N2 (centres undefined) | 63.4 |
| COc1cccc(C2c3c(C)nn(-c4ccc([N+](=O)[O-])cc4)c3N=C3C(=O)Nc4ccccc4N32)c1 (centres undefined) | 72.8 |
| Cc1nn(-c2ccccc2)c2c1C(c1ccc([N+](=O)[O-])cc1)C(C#N)=C(N)O2 (centres undefined) | -9.83 |
| Cc1nn(-c2ccc([N+](=O)[O-])cc2)c2c1C(c1cccc(Br)c1)N1C(=N2)C(=O)Nc2ccccc21 (centres undefined) | 73 |
| Cc1c(NC(=O)C(C)OC(=O)COc2cccc3c2OC(C)(C)C3)c(=O)n(-c2ccccc2)n1C (centres undefined) | 0.88 |
| COCCNC(=O)COC(=O)c1ccc(OCC(=O)Nc2ccccc2OC)c(OC)c1 | 2.52 |
| CCC1(C)CC(C(N)=S)CCO1 (centres undefined) | 7.13 |
| CCOC(=O)c1ccc(CSc2nnc(C)n2N)o1 | 1.16 |
| NC(=O)C[C@H]1NC(=O)[C@H](CCC(=O)O)NC(=O)c2cc([N+](=O)[O-])cc(I)c2NCCC[C@@H](C(N)=O)NC1=O | 3.24 |
| c1ccc2cc3c(NCCN4CCOCC4)ccnc3cc2c1 | 3.77 |
| COc1ccc(Nc2ccnc3ccccc23)cc1 | 9.05 |
| Oc1ccc(Nc2ccnc3cc(Cl)ccc23)cc1 | -0.59 |
| c1ccc(CCNc2ncnc3ccccc23)cc1 | -6.97 |
| Cc1c(C(=O)NCc2ccccc2Cl)oc2c1C(=O)CCC2 | -3.25 |
| CCCCn1nc2cc(C(=O)NCc3cc(C(F)(F)F)cc(C(F)(F)F)c3)ccc2c1OC | -4.51 |
| O=C(NC1CCCCC1)c1ccc(Cn2cc(Cl)cn2)cc1 | 0.85 |
| CC(=O)Nc1ccc(NC(=O)c2ccc(Cl)nc2)cc1 | 3.97 |
| CCCSc1ccc(C(=O)Nc2ccc(F)cc2F)cn1 | 72.4 |

| Compound | inhibition [%] |
| --- | --- |
| N=C1/C(=C/c2cccn2-c2cccc([N+](=O)[O-])c2)C(=O)N=C2SC=CN12 | -11.3 |
| N=C1/C(=C/c2cccn2-c2ccc([N+](=O)[O-])cc2)C(=O)N=C2SC=CN12 | -5.89 |
| Cc1ccc2cc(CN(CC3CCCO3)C(=O)C(C)C)c(=O)[nH]c2c1 (centres undefined) | -3.77 |
| CCCCCCCCCCCCCCCC[n+]1cccc(C(=O)N(CC)CC)c1 | 5.29 |
| C=C(C)Cn1c(=O)c(NC(=O)c2ccccc2)c2n(c1=S)CCC2 | -3.38 |
| O=C(NCCCN1CCOCC1)c1cccnc1SCc1ccccc1Cl | -2.04 |
| CCN(CC)CCN(Cc1cc2ccc(C)c(C)c2[nH]c1=O)C(=S)NCc1ccco1 | -6.4 |
| O=[N+]([O-])c1ccc(COc2ccc(-c3[nH]ncc3-c3ccccc3)c(O)c2)cc1 | 11.9 |
| COc1ccc(-c2cn[nH]c2-c2ccc(OCc3ccc([N+](=O)[O-])cc3)cc2O)cc1 | 9.69 |
| Cc1ccc(SCc2ccc(C(=O)N3CCCCC3)cc2)cc1 | 4.74 |
| COC(=O)CCCCC1SCC(NC(=O)c2ccccc2)C1OC(C)=O (centres undefined) | -1.97 |
| COC(=O)/C(=C\Nc1ccc(OC)cc1)NC(=O)c1ccc(Cl)cc1Cl | 46.4 |
| CCCOC(=O)c1ccc(NS(=O)(=O)c2cccs2)cc1 | 8.32 |
| CCN(CC)CCOC(=O)c1ccc(NC(=O)/C=C/c2cccs2)cc1 | -0.83 |
| O=C(/C=C/c1cccs1)Nc1ccncc1 | -3.31 |
| NS(=O)(=O)c1ccc(NC(=O)/C=C/c2cccs2)cc1 | -2.49 |
| CC(=O)Nc1ccc(N(C(=O)c2ccco2)C(C(=O)NC2CCCC2)c2cccs2)cc1 (centres undefined) | -12.6 |
| O=C(O)c1cc([N+](=O)[O-])ccc1Nc1ccccc1 | 0.55 |
| CCOC(=O)C1=C(C)N(Cc2ccccc2)C(=O)NC1c1ccccc1OS(=O)(=O)c1ccccc1[N+](=O)[O-] (centres undefined) | 1.38 |
| CCNC(=O)CN(C1CCCCC1)S(C)(=O)=O | -1.63 |
| Cc1cc(N2CCN(C(=O)c3ccco3)CC2)n2ncnc2n1 | 0.62 |
| O=C(Nc1ccc(Cl)c(Cl)c1)Oc1ccc(NC(=O)c2ccco2)cc1 | 61.8 |
| CCc1ccc(C(C)NC(=O)Cc2ccc(F)cc2)cc1 (centres undefined) | 9.96 |
| COCCCn1c(-c2ccccc2)nc2ccccc2c1=O | 5.89 |

| Compound | inhibition [%] |
| --- | --- |
| CCOC(=O)Cn1c(-c2ccccc2)nc2ccccc2c1=O | 45.8 |
| CCCNS(=O)(=O)c1ccc(OCC(=O)Nc2ccc3c(c2)OCO3)cc1 | -3.44 |
| CCCN(CC1CC1)C(=S)Nc1ccc(C(C)=O)cc1 | -2.45 |
| COc1ccc(-c2nn3c(C4CCCCC4)nnc3s2)cc1OC | 4.71 |
| COc1cc(-c2nn3c(C4CCCCC4)nnc3s2)cc(OC)c1OC | 28.5 |
| Cc1nnc(Sc2cc(C(=O)NCCCOC(C)C)c3ccccc3n2)s1 | 4.65 |
| CCN1C(=O)C2(C(C#N)=C(N)Oc3n[nH]c(COC)c32)c2ccccc21 (centres undefined) | -1.31 |
| Cc1cccc2cc(CNCc3ccccc3)c(Cl)nc12 | -2.86 |
| Cc1ccc(CNCc2ccccc2Cl)cc1 | 6.89 |
| Cc1cc(C)c(NC(=O)CSc2nc3ccc(NC(=O)CSc4nnnn4Cc4ccccc4)cc3s2)c(C)c1 | 8.59 |
| O=C(CCN1CCN(Cc2ccccc2)CC1)Nc1cccc(Cl)c1 | -5.85 |
| Cc1ccc2c(CN3CCN(Cc4ccc5c(c4)OCO5)CC3)cc(=O)oc2c1C | -3.12 |
| Cc1cc(C)c2c(CN3CCN(Cc4ccc5c(c4)OCO5)CC3)cc(=O)oc2c1 | 23.5 |
| CCOc1ccccc1NC(=O)CN1C(=O)CSC(C)C1=O (centres undefined) | 2.75 |
| CNC(=S)N1N=C(c2ccc(C)cc2)CC1c1ccc(OC)cc1 (centres undefined) | 3.11 |
| COC(=O)c1cn(C(=O)/C=C/c2ccc(OC)c(OC)c2)c2ccccc12 | 4.86 |
| c1ccc(Cn2c(CNc3nc4ccccc4n3CCN3CCCCC3)nc3ccccc32)cc1 | 16.8 |
| CCOC(=O)c1ccc(NC(=S)NNC(=O)C2(C)CC2(Cl)Cl)cc1 (centres undefined) | 1.27 |
| CN1C(=O)C(=Cc2ccc(-c3cccc(Cl)c3)o2)C(=O)N(C)C1=O | 5.04 |
| O=C1OC(c2cccs2)=N/C1=C\c1ccc(-c2cccc(Cl)c2)o1 | 4.3 |
| N=C1S/C(=C\c2ccco2)C(=O)N1c1ccc2c(c1)OCO2 | 3.8 |
| O=C1/C(=C/c2ccco2)SC(=S)N1c1cccnc1 | -3.57 |
| O=S(=O)(c1cnc(Cl)c(Br)c1)N1CCN(c2ncccn2)CC1 | -10.8 |
| Cc1ccc(C(NC(=O)c2ccccc2)C(Cl)(Cl)Cl)cc1 (centres undefined) | 5.19 |

| Compound | inhibition [%] |
| --- | --- |
| CC(=O)NC(O)C(=O)c1ccccc1 (centres undefined) | 3.23 |
| O=Cc1cn(CC(=O)NCC2CCCO2)c2ccccc12 (centres undefined) | 2.23 |
| Cc1occc1-c1nnc(SCC(=O)NC2CCCC2)n1-c1ccccc1 | 2.16 |
| CCOC(=O)Cn1cnc2c(cnn2-c2ccc(Cl)cc2)c1=O | -3.87 |
| CCN(CC)C(=O)CSc1ncnc2c1cnn2Cc1ccccc1 | -79.5 |
| CC(=O)CSc1ncnc2c1cnn2-c1ccccc1 | -1.25 |
| CCOC(=O)CC(=O)CSc1ncnc2c1cnn2-c1ccccc1 | -1.22 |
| CNC(=O)CSc1ncnc2c1cnn2-c1ccccc1 | -3.44 |
| NC(=O)CSc1ncnc2c1cnn2Cc1ccccc1 | -0.76 |
| CCOC(=O)CNC(=O)CSc1ncnc2c1cnn2-c1ccc(Cl)cc1 | 14.2 |
| CC(C)(C)C(=O)CSc1ncnc2c1cnn2-c1ccccc1 | 9.82 |
| COc1ccc(Cc2nnc(SCC(=O)N3CCCCC3)o2)cc1 | 3.26 |
| O=C1N(Cc2cccnc2)C[C@@H]2C[C@@H](c3cccc(C(F)(F)F)c3)N3CCC[C@@]123 | 2.57 |
| CCCCOc1nc2ccccc2nc1C(C#N)S(=O)(=O)c1ccccc1 (centres undefined) | -4.72 |
| CN(c1ccc(OCC(=O)OCC(=O)NCc2ccco2)cc1)S(=O)(=O)c1ccc2ccccc2c1 | -0.25 |
| COc1ccccc1C(=O)C1CCCN(C(=O)c2snnc2C)C1 (centres undefined) | -0.23 |
| Cc1ccc(SCC(=O)NCCSCc2ccccc2)cc1 | 7.41 |
| CSc1ncnc2c1cnn2-c1ccc(C)cc1C | 11.1 |
| CCOC(=O)CNC(=O)CSc1ncnc2c1cnn2-c1ccc(C)cc1 | -3.46 |
| CCOC(=O)CNC(=O)CSc1ncnc2c1cnn2-c1ccc(OC)cc1 | 14.6 |
| Cc1ccc(-n2ncc3c(SCC(=O)Nc4cc(C)on4)ncnc32)c(C)c1 | 0.2 |
| COCc1cc(C)nc(Nc2ccc(C)c(C)c2)c1C#N | -2.04 |
